Reference: ChEMBL document CHEMBL3988442, “University of Dundee, Small-Polar-MMV Screening Library” (2021)
About 13,000 (27%) of roughly 48,000 compounds showed an effect of 50% or more. The list shows a part of the results.

Each compound was assayed on Wolbachia pipientis (assay: Anti-Wolbachia Cell-Based Screen). Conditions: 5 µM.
Format: functional
Design: scale not given: in the data most compounds retested in dose-response had high values

| SMILES | Percent Effect [%] |
| --- | --- |
| FC(F)(F)c1ccc(-n2ccnc2-c2cc3n(n2)CCNC3)cn1 | 0.08182 |
| Cc1cc2ncc(CN(C)C)c(C3CCN(C)CC3)n2n1 | 76.44 |
| Cc1cn2c(n1)CCC(NC(=O)c1ccc(CS(C)(=O)=O)cc1)C2 (centres undefined) | 1.181 |
| CN(CCO)Cc1nnc(C2CCN(C(=O)c3ccccn3)CC2)n1C | -1.336 |
| COc1cc(N2CCC(c3nccn3Cc3cccnc3)CC2)ncn1 | 2.829 |
| CCc1ccc2c(c1)C(CCNC(=O)CCc1ccsc1)C(=O)N2 (centres undefined) | 24.64 |
| CC(C)CCN1CCc2c(C(=O)N(C)Cc3ccccn3)nn(C)c2C1.O=C(O)C(F)(F)F.O=C(O)C(F)(F)F.O=C(O)C(F)(F)F | 7.035 |
| Cc1noc2nc(C3CCCN(Cc4ccncc4)C3)cc(C(F)F)c12 (centres undefined) | 102.2 |
| O=C(NCc1ccco1)[C@@H]1CCO[C@@H]2CCN(c3ccncn3)C[C@H]21.O=C(O)C(F)(F)F | -22.24 |
| CCOC(=O)CCCc1ccc2c(c1)CC(=O)N2 | 6.435 |
| CN1CC[C@]2(CN(CC3CC3)C[C@H]2c2ccccc2)C1=O | 103.2 |
| Cc1nnc(N2C[C@@H]3CCCO[C@@H]3[C@H](N3CCCC3=O)C2)s1.O=C(O)C(F)(F)F | -2.907 |
| Cc1nc(CO[C@H]2CN(C(=O)c3cccn3C)[C@@H]3COC[C@H]23)cs1.O=C(O)C(F)(F)F | -15.2 |
| O=C(CNCCn1cccn1)NCC1(c2ccccc2)CCOCC1 | 92.49 |
| CCC(C(=O)NCc1csc(N2CCOCC2)n1)n1cccn1 (centres undefined) | 4.05 |
| CC(NCc1cccnc1)c1ccc(OCC(=O)NC2CC2)cc1 (centres undefined) | -5.583 |
| CSCCC(=O)N1CCC(c2nccn2Cc2cscn2)CC1 | -27.24 |
| COc1ccc(CC(=O)N2CC[C@@H]3[C@H](CC2)N(C)CCS3(=O)=O)cc1.O=C(O)C(F)(F)F | 16.94 |
| O=C1N(c2ccc(Cl)cc2)Cc2nc(=O)[nH]n21 | -10.7 |
| O=C(NCc1ccc(Br)cc1)NCC1CCOC1 (centres undefined) | -13.61 |
| Cc1cc(C)c(C(=O)N2CCn3nc(C(=O)NCCN(C)C)cc3C2)[nH]1 | -6.569 |
| COCCNC(=O)C(C)n1nc(-c2ccco2)cc(N)c1=O (centres undefined) | 94.6 |
| CCCN(C(=O)CN1CCN(CC(C)O)CC1)C1=CCCCC1 (centres undefined) | -2.912 |
| COCCN1C(=O)CO[C@H]2CN(S(=O)(=O)c3ccccc3)C[C@H]21 | 1.954 |
| COCCS(=O)(=O)NC(C)c1cccc(-n2cccn2)c1 (centres undefined) | 2.381 |
| O=C(c1ccccn1)N1CCCC(c2cc(C(F)F)n3ncnc3n2)C1 (centres undefined) | 111.1 |
| Cc1cnn(CC2CCN(CC(O)c3ccccc3Cl)CC2)c1 (centres undefined) | -9.107 |

| SMILES | Percent Effect [%] |
| --- | --- |
| CC(C)(C)C(=O)NCCc1cc2nc(-c3ccncc3)ccn2n1 | 129.3 |
| CNC(=O)CN(C)c1cncc(OCC(C)C)n1 | -2.547 |
| CCCc1noc(CN2CCN(c3nccs3)CC2)n1 | 101 |
| CC(=O)N1C[C@@H]2CC[C@H](C1)N(Cc1ccc(Cn3cccn3)cc1)C2 | 6.393 |
| Cc1csc(NC(=O)[C@@H]2C[C@H]3[C@H](CCN3S(C)(=O)=O)O2)n1 | 118.9 |
| Cc1cc(Cl)ccc1NCc1cnn(C2CCS(=O)(=O)C2)c1 (centres undefined) | 23.97 |
| CCC(C)(O)CNc1ccc(S(=O)(=O)C(F)F)cc1 (centres undefined) | -17.2 |
| O=C(NCC1(O)CCC1)c1cccc(-n2cccn2)c1 | 119.5 |
| CN(Cc1cc(-c2ccccc2)no1)CC1CCCN1c1cccnn1 (centres undefined) | 1.009 |
| Cc1n[nH]c(C)c1CCc1nc(C2CC2)n[nH]1 | -13.82 |
| CSCCC1c2nc[nH]c2CCN1Cc1ccccc1C(F)(F)F (centres undefined) | -7.167 |
| CC(=O)NCc1ccc(C(=O)N2CCCC2c2cnn(C)c2)s1 (centres undefined) | 110.6 |
| O=c1[nH]c(-c2ccncc2)ncc1-c1ccnc(NC2CC2)n1 | 114.3 |
| CC(=O)N1CC(=O)N(c2ccccc2)CC12CCN(CC1CC1)C2.O=C(O)C(F)(F)F (centres undefined) | -3.194 |
| CCc1c(C)nc(C)nc1N1C[C@@H](CN(CC)CCO)[C@@H](CO)C1 | 6.908 |
| NC(=O)NC1CCN(Cc2ccc(Br)c(F)c2)CC1 | -13.64 |
| Cc1nccn1-c1ccc(C(C)NCCC(C)C)cc1 (centres undefined) | -1.351 |
| Cc1nc(C(=O)N2CCC(c3nnc(Cn4ccnc4)n3C)CC2)cs1 | 92.58 |
| CN(C)C(=O)N1CCc2c(COCC3CC3)cncc2C1 | -21.89 |
| COC(=O)[C@H]1C[C@@H](O)CCN1S(=O)(=O)c1c(C)cc(OC)c(C)c1C | -13.15 |
| CN(Cc1ccco1)C1CCC12CCN(C(=O)C1CCOCC1)CC2.O=C(O)C(F)(F)F (centres undefined) | -16.55 |
| CC(=O)N1CCc2[nH]nc(C(=O)N3CCOCC3)c2C1 | -13.35 |
| Cc1ccc2c(c1)CN(C(=O)c1cccnc1)C(CN(C)C)CO2.Cl (centres undefined) | 73.73 |
| O=C(c1ncccc1O)N1CCc2c(nc(-c3ccncc3)[nH]c2=O)C1 | -0.3257 |
| CC(C)(C)SCCCC(=O)N1CCC(Nc2cccnn2)CC1 | -0.09307 |
| CCSc1ncc(-c2cc(C3CC3)nc(N)c2C#N)cn1 | 99.54 |
| O=C(NCCn1cccc1)C1CCN(C2CCCCC2)CC1 | 3.682 |
